Measurements published in PubChem BioAssay AID485360 (National Center for Advancing Translational Sciences (NCATS), 2010).
Where “and” joins values, the source holds several entries; their conditions need not be identical. Equal values may be shown once. Hit rate of the full screen: of about 230,000 compounds, about 1,500 (0.65%) were called active. A call without a number means that no potency is given here. Another 3% or so got no clear call; they are omitted. Calls come from the whole dose curve; as a rule, active = well fitted inhibition curve with a large enough effect; inconclusive = small, poorly fitted or top-dose-only effect; inactive = no such curve, though single readings can be large or run the other way. The sample as a whole holds a higher share of actives than the screen did. More than one record can exist for a structure, and the calls need not agree.

target: Lethal(3)malignant brain tumor-like protein 1 (Homo sapiens) (UniProt Q9Y468); test: qHTS Assay for the Inhibitors of L3MBTL1; conditions: AlphaScreen L3MBTL1–H3K9me1 peptide binding; series mostly up to 57.1 µM; note: nearly all actives have a fitted effect of over 60% in size
Sequence (Q9Y468 whole entry, looked up): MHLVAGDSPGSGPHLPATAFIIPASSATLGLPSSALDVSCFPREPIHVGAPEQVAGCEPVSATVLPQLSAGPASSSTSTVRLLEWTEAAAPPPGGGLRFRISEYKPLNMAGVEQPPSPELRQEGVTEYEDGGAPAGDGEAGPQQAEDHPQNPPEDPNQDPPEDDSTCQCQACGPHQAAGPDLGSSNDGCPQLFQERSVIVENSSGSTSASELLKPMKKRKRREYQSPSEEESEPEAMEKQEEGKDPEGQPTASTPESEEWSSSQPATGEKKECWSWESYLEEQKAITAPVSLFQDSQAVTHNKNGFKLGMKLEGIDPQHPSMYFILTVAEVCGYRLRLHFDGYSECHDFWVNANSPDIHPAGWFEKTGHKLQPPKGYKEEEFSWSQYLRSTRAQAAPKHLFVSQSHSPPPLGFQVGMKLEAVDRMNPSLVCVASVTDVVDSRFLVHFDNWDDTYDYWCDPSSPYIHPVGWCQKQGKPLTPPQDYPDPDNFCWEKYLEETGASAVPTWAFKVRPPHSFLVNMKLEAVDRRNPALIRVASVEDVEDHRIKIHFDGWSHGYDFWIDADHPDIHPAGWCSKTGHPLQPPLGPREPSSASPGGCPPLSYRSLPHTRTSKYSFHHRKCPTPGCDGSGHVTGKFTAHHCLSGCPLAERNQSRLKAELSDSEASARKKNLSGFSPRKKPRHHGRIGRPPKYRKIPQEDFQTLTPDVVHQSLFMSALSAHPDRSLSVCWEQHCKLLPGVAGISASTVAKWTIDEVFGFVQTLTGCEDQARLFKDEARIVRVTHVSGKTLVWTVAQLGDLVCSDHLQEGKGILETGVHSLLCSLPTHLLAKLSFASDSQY
From the text: The histone code is comprised of many post-translational modifications that occur mainly in histone tail peptides. The identity and location of these marks are read by a variety of histone binding proteins that are emerging as important regulators of cellular differentiation and development and are increasingly being implicated in numerous disease states. Small molecule probes that disrupt the interaction between histone binding proteins and chromatin would enable a systematic chemical biology study of proteins that read the histone code and could potentially reveal new targets for drug discovery. However, no such small molecules are known. This dearth of quality molecular probes can largely be attributed to the novelty of the target class and the lack of screening assays. This proposal details the development of the first high-throughput screening assay for the discovery of inhibitors of methyl-lysine binding proteins and how it can be be used to initiate a full-scale discovery effort for antagonists of histone binding proteins. Specifically, this work focuses on an AlphaScreen(tm)-based HTS assay for Malignant Brain Tumor (MBT) domain-containing proteins, which bind to the lower methylation states of lysine residues present in histone tail peptides.
To each well, 2 uL of L3MBTL1 protein (final 50 nM) and 1 uL biotinylated histone peptide monomethylated at Lys9 [b-AHA-H3(1-15)K9me1] (final 75 nM) was added using a nanoliter dispenser. Formation of a protein-peptide complex proceeded at room temperature for 30 min. A Kalypsys pin-tool was employed to transfer 23 nL of library compound solution in DMSO to each well. Cefsulodin, found in a pilot screen of the LOPAC library to be a weak inhibitor of L3MBTL1 binding, was used as an intraplate control with a 16-point titration in duplicate. Following a 30 min incubation of the protein-peptide complex with compounds at room temperature, a mixture of 40 ug/mL each streptavidin-coated donor and nickel chelate acceptor AlphaScreen beads (final 10 ug/mL) was added in a 1 uL dispense for a final volume of 4 uL. Plates were incubated, protected from the light for 30 min at room temperature. Microplates were then be read on an EnVision multilabel plate reader using the 1,536 plate HTS AlphaScreen aperture (excitation time 80 ms, measurement time 240 ms).
Potency is the fitted concentration of half-maximal effect.

SMILES | Potency
CCOC(=O)c1ccccc1NS(=O)(=O)c1c(C)nc2sccn2c1=O | inactive
CN(C)c1ccc(C2N(C)C(=O)c3ccccc3N2C)cc1 (stereo not given) | inactive
CC1CCCCC1NCC(=O)Nc1ccccc1C(=O)Nc1ccccc1 (stereo not given) | inactive
CCCCOC(=O)Nc1nccs1 | 8.91 µM (active)
Cc1occc1-c1nnc(SCC(=O)NC2(C#N)CCCC2)n1C | inactive
Cc1ccc(OCC(=O)NC(C)c2ccccc2)cc1C (stereo not given) | inactive
Cc1nnc(SCC(=O)Nc2cccc(N)c2)n1-c1ccccc1 | inactive
CCOC(=O)c1cn[nH]c1NC(=S)Nc1ccccc1 | inactive
Cc1c(NS(=O)(=O)c2ccc(NC3CCCC3)c([N+](=O)[O-])c2)c(=O)n(-c2ccccc2)n1C | inactive
Cc1nc2sc(C(c3ccco3)N3CCOCC3)c(O)n2n1 (stereo not given) | inactive
Cc1c(OC(C)C(=O)NCC2CCC(C(=O)O)CC2)ccc2c1oc(=O)c1ccccc12 (stereo not given) | inactive
O=C1CCCC(O)=C1N=Nc1ccc2ncsc2c1 | 25.1 µM (active)
COC(=O)c1ccc2ccccc2c1OC1OC(CO)C(O)C(O)C1NC(C)=O (stereo not given) | inactive
CC(C)Cn1c(SCC(=O)Nc2ccc(Cl)cc2F)nc(O)cc1=O | inactive
CCOc1ccccc1OCC(=O)Nc1ccccc1C(=O)NC1CC1 | inactive
CCCNC(=O)CCn1cc(-c2ccc(OC)cc2)nc1CCN | inactive
Cc1ccccc1NC(=O)CN1C(=O)N/C(=C\c2cccn2-c2cccc(C(=O)O)c2)C1=O | 3.55 µM (active)
Cc1ccc(S(=O)(=O)NC[C@H]2O[C@@H](n3cnc4c(N)ncnc43)[C@H](O)[C@@H]2O)s1 | inactive
COc1ccc(C(=O)COC(=O)C(O)c2ccccc2)c(OC)c1 (stereo not given) | inactive
Oc1ccc(/C=N/Nc2nc(-c3ccccc3F)nc3ccccc23)c(O)c1 | inactive
CSc1nnc(SCc2nc3sc(C(=O)O)c(C)c3c(=O)[nH]2)s1 | 3.16 µM (active)
CCOC(=O)c1sc2nc(CSc3ccccc3)[nH]c(=O)c2c1C | inactive

SMILES | Potency
Cc1nn(Cc2ccccc2)c(C)c1C(=O)N1CCN(CC(=O)Nc2ccccc2Cl)CC1 | inactive
O=C(CSc1nc2ccccc2c(=O)n1-c1ccccc1F)N1CCOCC1 | inactive
COc1ccc(Cc2nnc(NC(=O)Cc3cccs3)s2)cc1 | 4.47 µM (active)
CCCN=C1N(C)C[C@@H]2[C@@H]3C(=O)N(Cc4ccccc4)C(=O)[C@@H]3[C@](C)(C(=O)OC)N12 | inactive
NC(=O)c1ccc(Nc2ccc3nonc3c2[N+](=O)[O-])cc1 | inactive
O=C(COC(=O)c1ccc(F)cc1F)Nc1ncccn1 | 20 µM (active)
Cc1occc1C(=O)Nc1cccc(S(=O)(=O)N2CCOCC2)c1 | inactive
Cc1ccc(S(=O)(=O)NCCC(=O)OCC(=O)N(C)c2ccccc2)cc1 | inactive
CC(C)N(C(=O)CSc1nnc(NC2CC2)s1)c1ccccc1 | inactive
CCc1ccc(NC(=O)c2ccc(Cn3cc([N+](=O)[O-])cn3)cc2)cc1 | inactive
CCN(CC(=O)Nc1ccccc1C(F)(F)F)C(=O)C1CCN(C(=O)Nc2ccccc2)CC1 | inactive
O=C(CN1CCN(c2ccccc2O)CC1)NC(=O)NCc1ccccc1 | inactive
O=C(COC(=O)c1cccnc1Cl)NC12CC3CC(CC(C3)C1)C2 | inactive
CCn1c(=S)[nH]c2cc(S(=O)(=O)N3CCOCC3)ccc21 | inactive
CC(Cc1ccccc1)C(=O)N(C)Cc1ccccc1 (stereo not given) | inactive
CCOC(=O)/C=c1\s/c(=C\c2ccccc2OC)c(=O)n1CC(=O)N1CCOCC1 | inactive
CCOc1ccc(S(=O)(=O)Nc2cccc(C(=O)NCC3(N4CCCCC4)CCCCC3)c2)cc1 | inactive
CN(C)c1ccc(Nc2c3c4c(cccc4n(C)c2=O)C(=O)c2ccccc2-3)cc1 | 7.94 µM (active)
CC(C)(C)c1ccc(NC(=O)NCc2ccco2)cc1 | inactive
Cc1ccc(/C=C/C(=O)Nc2ccc([N+](=O)[O-])c(NC(=O)/C=C/c3ccc(C)o3)c2)o1 | 22.4 µM (active)
FC(F)(F)c1nc2ccccc2nc1N/N=C/c1ccc(Cl)cc1 | inactive
Oc1ccc(N=Cc2sc3ccccc3c2Cl)cc1 | 31.6 µM (active)

SMILES | Potency
O=C(COC(=O)C1CCCO1)Nc1nc(-c2ccc(F)cc2)cs1 (stereo not given) | inactive
CCCCC[C@@H]1C=C(C(=O)O)[C@H](c2ccc(C#N)cc2)N1S(=O)(=O)c1ccc(C)cc1 | inactive
CCc1nnc(NC(=O)/C=C/c2ccc(C)o2)s1 | inactive
O=C1CSc2ccc(C(=O)NCc3ccccn3)cc2N1 | inactive
O=C1c2ccccc2C(=O)c2c1cccc2N1CCN(Cc2ccccc2)CC1 | 14.1 µM (active)
Cc1cc(C(=O)N/N=C/c2cc([N+](=O)[O-])cc(C)c2O)n[nH]1 | 22.4 µM (active)
CC(C)Oc1ccc(S(=O)(=O)N2CCOCC2)cc1NC(=O)C1CCCC1 | inactive
Cc1ccccc1NC(=O)CSC(=O)c1ccccc1 | inactive
Oc1c(CN2CCCC2)cc(COCc2ccccc2)c2cccnc12 | inactive and 28.2 µM (active)
O=C(OCC(=O)N1CCCCCC1)c1cnc(Cl)c(Cl)c1 | inactive
CCOC(=O)Cc1csc(NC(=O)Nc2ccccc2)n1 | inactive
Cc1c(C(=O)N/N=C/c2ccccc2)[nH]c2c([N+](=O)[O-])cccc12 | inactive
CC(=O)N1c2ccc(S(=O)(=O)N3CCCC(C(=O)Nc4ccc(C)cc4C)C3)cc2CC1C (stereo not given) | inactive
COc1ccccc1C(CNC(=O)c1cccc(NS(=O)(=O)c2ccc(Br)cc2)c1)N(C)C (stereo not given) | inactive
CCCCn1c(N)c(N(CC(C)C)C(=O)CN(C)S(=O)(=O)c2ccc(F)cc2)c(=O)[nH]c1=O | inactive
CC(Sc1ccccc1F)C(=O)Nc1cccc(S(=O)(=O)N2CCOCC2)c1 (stereo not given) | inactive
CCOc1ccc(NC(=O)CCC(=O)N/N=C/c2ccc([N+](=O)[O-])s2)cc1 | inactive
Cc1ccc(-c2nnc(-c3ccc(NC(=O)c4cccs4)cc3)o2)cc1 | inactive
O=C(NCc1ccccn1)c1cc(-c2ccccc2Cl)on1 | inactive
O=C(Nc1nnc(SCc2ccccc2)s1)c1ccco1 | inactive
Cc1ccc(Cn2c(C)nc3c(c2=O)c2nc4ccccc4nc2n3Cc2ccco2)cc1 | 17.8 µM (active)
